G9a block – qHTS Assay for Inhibitors of Histone Lysine Methyltransferase G9a. G9a H3K9 monomethylation, AlphaScreen, 2 h. Potency, µM (titrated, usually from 102 µM), usual class: inhibitors. 8.8% of 350,000 active. AID 504332, 2011; note: nearly all actives have a fitted effect of over 75% in size
Target sequence (Q96KQ7 913-1193 limits assumed): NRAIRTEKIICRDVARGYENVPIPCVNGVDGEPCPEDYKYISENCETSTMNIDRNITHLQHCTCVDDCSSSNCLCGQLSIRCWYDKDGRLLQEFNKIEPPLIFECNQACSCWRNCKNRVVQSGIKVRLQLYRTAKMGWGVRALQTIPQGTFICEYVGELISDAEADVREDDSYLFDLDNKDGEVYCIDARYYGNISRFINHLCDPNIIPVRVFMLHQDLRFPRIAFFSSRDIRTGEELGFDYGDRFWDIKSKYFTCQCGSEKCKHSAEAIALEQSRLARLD
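AlphaScreen read-out: biotin-H3K9 peptide (500 nM) methylation by 20 nM enzyme with 20 uM SAM, 2 h at room temperature after 15 min compound preincubation; anti-monomethyl H3K9 antibody plus donor/acceptor beads, 10 min dark.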
BAZ2B inh – qHTS Assay for Inhibitors of BAZ2B; Potency, µM (highest dose often 114 µM), hits mostly inhibitors; 4.4% of 360,000 active; AlphaScreen BAZ2B-H3K14Ac peptide displacement; AID 504333, 2011; note: nearly all actives have a fitted effect of over 60% in size
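Inhibition is scored as reduced AlphaScreen emission. The BAZ2B/b-H3(5-23)K14Ac complex (50 nM each) in PBS pH 7.4, 0.01% Tween-20 meets compound (up to 110 uM) for 30 min at RT before bead addition.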
L3MBTL1 block – qHTS Assay for the Inhibitors of L3MBTL1. Lethal(3)malignant brain tumor-like protein 1 (Homo sapiens), Q9Y468. 0.66% of 230,000 active. Potency, µM (top dose mostly 57.1 µM), most hits filed as inhibitors. AID 485360, 2010. AlphaScreen L3MBTL1–H3K9me1 peptide binding; note: nearly all actives have a fitted effect of over 60% in size
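Displacement of a biotinylated histone H3(1-15) peptide monomethylated at Lys9 (75 nM) from L3MBTL1 (50 nM) was measured by AlphaScreen after a 30 min room-temperature compound incubation; cefsulodin titration served as intraplate control.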
JMJD2A Tudor – qHTS Assay for Inhibitors of JMJD2A-Tudor Domain | 4.4% of 390,000 active | Lysine-specific demethylase 4A (Homo sapiens), O75164 | AlphaScreen JMJD2A-Tudor / H3K4me3 peptide binding | Potency, µM (top dose mostly 114 µM), actives largely listed as inhibitors | AID 504339, 2011; note: nearly all actives have a fitted effect of over 50% in size
Sfp PPTase inh – qHTS Assay for Inhibitors of Bacillus subtilis Sfp phosphopantetheinyl transferase (PPTase); 4'-phosphopantetheinyl transferase ffp (Bacillus subtilis), Q9F4F7; Potency, µM, hits mostly inhibitors; 3.5% of 310,000 active; Biochemical Sfp PPTase activity, qHTS;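 note: the enzyme is Sfp with the accession as filed and its product quenches rhodamine fluorescence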
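Reaction rates are the 30-min fluorescence difference (ex 525, em 598 nm) in wells containing 15 nM Sfp, 5 uM rhodamine-CoA and 12.5 uM BHQ-2-YbbR at pH 7.6 with 10 mM MgCl2.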
HP1b binding inh – HTS for Inhibitors of HP1-beta Chromodomain Interactions with Methylated Histone Tails; Potency, µM (series often up to 114 µM), most hits filed as inhibitors; AID 540317, 2011; 0.56% of 390,000 active; AlphaScreen HP1-beta / biotin-H3K9me3 peptide binding; note: nearly all actives have a fitted effect of over 70% in size
Target sequence (P83916 whole entry, looked up): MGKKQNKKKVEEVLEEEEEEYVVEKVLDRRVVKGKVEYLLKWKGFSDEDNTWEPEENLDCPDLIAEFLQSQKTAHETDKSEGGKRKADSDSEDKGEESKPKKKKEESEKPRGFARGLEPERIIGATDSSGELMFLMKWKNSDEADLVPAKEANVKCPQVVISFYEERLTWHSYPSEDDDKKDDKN
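HP1-beta protein (50 nM final) preincubated 30 min at room temperature with biotinylated H3(1-18)K9me3 peptide (50 nM) in PBS pH 7.4, 0.01% Tween-20, then compound added for 30 min. AlphaScreen streptavidin donor/nickel chelate acceptor beads (10 ug/mL final), 30 min dark, luminescence read.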
Numbers stand for hits; [ ] = remark or other dose. Hits are enriched below; roughly 12% of the tested compounds scored in any of these assays. Calls come from the whole dose curve; as a rule, active = well fitted curve in the direction sought with a large enough effect; inconclusive = small, poorly fitted or top-dose-only effect, or another doubt; inactive = no such curve, though single readings can be large; an effect the other way counts as inactive or inconclusive.

For COc1ccc(-c2nc(SCC(=O)Nc3cccc(C(C)=O)c3)n[nH]2)cc1 the results were G9a block inactive, BAZ2B inh inactive, JMJD2A Tudor inactive and HP1b binding inh inactive.
`CSc1nnc(N2C(=O)C(O)=C(C(=O)c3ccc(C)o3)C2c2ccc(C)cc2)s1` (centres undefined) gave G9a block inactive[0.501 µM], BAZ2B inh inconclusive, JMJD2A Tudor inactive, Sfp PPTase inh 16µM and HP1b binding inh inactive.
For Cc1cccc(N2CCN(C(=O)NC3CCCCC3)CC2)c1C the results were G9a block inactive, BAZ2B inh inactive, L3MBTL1 block inactive, JMJD2A Tudor inactive, Sfp PPTase inh inactive and HP1b binding inh inactive.
For O=C(C1CCCN(S(=O)(=O)c2cccc3nsnc23)C1)N1CCN(c2ccccc2)CC1 (centres undefined) the results were G9a block inactive, JMJD2A Tudor inactive and HP1b binding inh inactive.
For C[C@]12C=CC(=O)C=C1CC[C@@H]1[C@H]3C[C@@H](O)[C@](O)(C(=O)CO)[C@@]3(C)C[C@H](O)[C@]12F the results were G9a block inactive[21.5 µM] and Sfp PPTase inh inactive.
Cc1cc(C)c(S(=O)(=O)N2CCOC2CNC(=O)C(=O)NCCCn2ccnc2)c(C)c1 (centres undefined) was read as BAZ2B inh 13µM, JMJD2A Tudor 50µM, Sfp PPTase inh inactive and HP1b binding inh inactive.
CCc1ccc(-n2c(N3CCN(c4cccc(Cl)c4)CC3)nc3ccccc3c2=O)cc1 was read as G9a block inactive, JMJD2A Tudor inactive and HP1b binding inh inactive.
O=C(O)C1CCCCC1C(=O)Nc1cccc2ccccc12 (centres undefined) was read as G9a block 11.2µM, BAZ2B inh inactive, L3MBTL1 block inactive, JMJD2A Tudor inactive, Sfp PPTase inh inactive and HP1b binding inh inactive.
`CC(C)c1ccc(NC(=O)[C@H](NC(=O)[C@@H]2Cc3ccccc3CN2)c2ccccc2)cc1` gave G9a block 45µM, BAZ2B inh inactive, JMJD2A Tudor inactive, Sfp PPTase inh inactive and HP1b binding inh inactive.
Screening O=C(NC(=S)NNC(=O)c1ccccc1[N+](=O)[O-])c1ccccc1 returned G9a block 2.51µM, BAZ2B inh inactive, L3MBTL1 block inactive, JMJD2A Tudor 28.2µM, Sfp PPTase inh 35.5µM and HP1b binding inh inconclusive.
Screening CC(=NNc1ccc2ccccc2n1)c1ccccc1O returned JMJD2A Tudor inactive and HP1b binding inh inactive.
Screening O=C(NCC1CCN(c2ccc(S(=O)(=O)N3CCOCC3)cc2)CC1)Nc1ccccc1 returned G9a block inactive, BAZ2B inh inactive, JMJD2A Tudor inactive, Sfp PPTase inh inactive and HP1b binding inh inactive.
`CC(C)CC(=O)N1CCN(Cc2cccc(F)c2)CC1` gave G9a block inactive[12.7 µM], BAZ2B inh 56.2µM, L3MBTL1 block inactive, JMJD2A Tudor 4.47µM, Sfp PPTase inh inactive and HP1b binding inh inconclusive.
CC(=O)OCC1=C(C(=O)O)N2C(=O)C(NC(=O)C(C)Cn3nc(C)c(Cl)c3C)C2SC1 (centres undefined) was read as G9a block 40µM, BAZ2B inh 56µM, JMJD2A Tudor inactive, Sfp PPTase inh inactive and HP1b binding inh inactive.
For NC1=NCCCC1 the results were Sfp PPTase inh inactive.
Screening CNC(=O)Cn1c(=O)c2cccn2c2ccc(F)cc21 returned G9a block inactive, BAZ2B inh inactive, JMJD2A Tudor inactive and HP1b binding inh inactive.
`O=C(NC(=S)N1CCCCC1c1cccnc1)c1ccc(Br)cc1` (centres undefined) gave G9a block 22.4µM, BAZ2B inh inactive, JMJD2A Tudor inactive, Sfp PPTase inh inactive and HP1b binding inh inactive.
For COc1ccc(N2CCN(C(=O)c3ccc4c(c3)CC(c3ccccc3)OC4=O)CC2)cc1 (centres undefined) the results were G9a block 10µM, BAZ2B inh 39.8µM, L3MBTL1 block inactive, JMJD2A Tudor inconclusive and HP1b binding inh inactive.
For COc1cc(C(C)=O)ccc1OCc1cn(CC(=O)c2ccc(O)cc2)nn1 the results were JMJD2A Tudor 22.4µM and HP1b binding inh inactive.
CC(=O)c1cc2c(cc1NC(=O)CCn1cnnn1)OCO2 was read as G9a block 39.8µM, BAZ2B inh inactive, JMJD2A Tudor inactive, Sfp PPTase inh inactive and HP1b binding inh inactive.
`CC1(C)CCC(NC(=O)[C@@H](N)CCC(=O)O)CC1` gave G9a block inactive and Sfp PPTase inh inactive.
For CC(=O)Oc1ccc(C(=O)NCCc2ccccc2)cc1 the results were G9a block inactive, BAZ2B inh inactive, L3MBTL1 block inactive, JMJD2A Tudor inactive, Sfp PPTase inh inactive and HP1b binding inh inactive.
`CSCc1ccc(C(=O)N2CCCC(Nc3ccc4c(c3)OCCO4)C2)o1` (centres undefined) gave G9a block 79.4µM, BAZ2B inh inactive, JMJD2A Tudor inactive, Sfp PPTase inh inactive and HP1b binding inh inactive.
`Cc1[nH]nc2c1C(c1ccco1)C(C#N)=C(N)O2` (centres undefined) gave G9a block inactive, BAZ2B inh inactive, L3MBTL1 block inactive, JMJD2A Tudor inactive, Sfp PPTase inh inactive and HP1b binding inh inactive.
For Cc1ccc(S(=O)(=O)CC(=O)Nc2sc3c(c2C#N)CCCC3)cc1 the results were G9a block inactive, BAZ2B inh inactive, JMJD2A Tudor inactive and HP1b binding inh inactive.
C[C@@H]1NC(=O)[C@H](CC(N)=O)NC(=O)c2cc([N+](=O)[O-])cc(I)c2OCC[C@@H](C(=O)NC(CC(=O)O)C(N)=O)NC1=O (some centres undefined) was read as G9a block 28.2µM, BAZ2B inh inactive, L3MBTL1 block inactive, JMJD2A Tudor inactive, Sfp PPTase inh inactive and HP1b binding inh inactive.
C=CCOc1cccc(C2C(C(=O)c3ccco3)=C(O)C(=O)N2Cc2ccncc2)c1 (centres undefined) was read as G9a block inconclusive, BAZ2B inh inactive, L3MBTL1 block inactive, JMJD2A Tudor inactive, Sfp PPTase inh inactive and HP1b binding inh inactive.

High-throughput results deposited in PubChem by National Center for Advancing Translational Sciences (NCATS).
